Gal4-VP16 FLuc: inhibits Gal4-VP16 luciferase reporter, ROR gamma counter-screen. Drosophila S2 Gal4-VP16 UAS-luciferase, luminescence, 20 h. Potency, µM (highest dose often 53.6 µM), without a hit: at the highest dose activity, negative = inhibition, actives largely listed as inhibitors. 310,000 compounds, 3.5% hits. AID 2546;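 also: Gal4-VP16 expression switched on by copper sulfate through the metallothionein promoter; potency is read from the fitted curve at half-maximal effect; nearly all actives have a fitted effect of over 50% in size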
GALK inh: blocks human galactokinase activity | Potency, µM (doses to about 57.5 µM), for the others: at the highest dose activity change, negative = inhibition, actives largely listed as inhibitors | 270,000 compounds, 0.007% hits | P51570 | Purified GALK, Kinase-Glo residual ATP luminescence; also: potency is read from the fitted curve at half-maximal effect
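Quantitative HTS: GALK 5 nM, ATP 35 uM, galactose 100 uM, 1 h room temperature, then luciferase-based ATP detection.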
rTrxR1 inhibitor: inhibitors of rat thioredoxin reductase 1 | Potency, µM (doses to about 114 µM), for the others: at the top dose activity change, negative = inhibition, most hits filed as inhibitors | O89049 | recombinant rTrxR1, NADPH fluorescence consumption, selenite substrate | 390,000 compounds, 1% hits; also: potency is read from the fitted curve at half-maximal effect; nearly all actives have a fitted effect of over 65% in size
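Rat TrxR1 (90 nM in the dispensed reagent) was pre-reduced with 400 uM NADPH for 5 min at room temperature, then incubated with compound for 15 min. After 400 uM selenite was added, NADPH fluorescence (Ex 340/Em 450 nm) was followed for 8 min.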
RORgamma inh: inhibitors of mouse ROR gamma transcriptional activity. Drosophila S2 Gal4-RORgamma UAS-luciferase reporter, 20 h. Potency, µM (doses to about 53.6 µM), inactives show top-dose activity change, negative = inhibition, actives largely listed as inhibitors. 310,000 compounds, 5.4% hits. P51450; also: potency is read from the fitted curve at half-maximal effect; nearly all actives have a fitted effect of over 60% in size
Target sequence (P51450 whole entry, looked up, the tested form may be a part): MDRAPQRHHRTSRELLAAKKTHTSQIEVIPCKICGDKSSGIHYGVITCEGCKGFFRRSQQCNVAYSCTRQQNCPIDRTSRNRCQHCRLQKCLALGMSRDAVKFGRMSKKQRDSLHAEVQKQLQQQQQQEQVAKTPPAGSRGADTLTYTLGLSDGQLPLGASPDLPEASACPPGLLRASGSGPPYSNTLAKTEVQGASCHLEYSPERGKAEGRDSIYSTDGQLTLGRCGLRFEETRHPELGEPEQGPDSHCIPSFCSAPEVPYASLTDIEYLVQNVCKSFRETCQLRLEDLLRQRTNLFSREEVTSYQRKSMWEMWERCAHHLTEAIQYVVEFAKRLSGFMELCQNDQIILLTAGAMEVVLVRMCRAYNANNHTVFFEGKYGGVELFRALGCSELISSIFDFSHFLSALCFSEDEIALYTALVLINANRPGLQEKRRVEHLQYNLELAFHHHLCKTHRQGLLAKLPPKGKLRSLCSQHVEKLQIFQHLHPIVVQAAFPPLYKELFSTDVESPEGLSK
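Schneider cells (Drosophila), stable Gal4 DBD–ROR gamma + UAS-luc; 1 hr cmpd preincubation; Cu2+ induction 700 uM final; 20 hr ambient; luminescence.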
TrxR1 substrate: substrates of rat thioredoxin reductase 1. AID 588456. Potency, µM (titrated, usually from 114 µM), without a hit: at the top dose activity change, negative = substrate turnover. 390,000 compounds, 0.01% hits. O89049. purified TrxR1 substrate turnover, NADPH consumption readout; also: potency is read from the fitted curve at half-maximal effect; nearly all actives have a fitted effect of over 50% in size
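Rat TrxR1, dispensed at 90 nM, was prereduced with 400 uM NADPH (final) for 5 min at ~22 deg C, then incubated with compound 15 min before 400 uM selenite. A first-read NADPH fluorescence drop versus no-compound background flagged substrates.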
FBPA coupling cs: inhibits coupling enzyme system, counter-screen for aldolase hits; coupling enzyme system counterscreen, AmpLite Red fluorescence; activity change, negative = inhibition, % at 58.2 µM, hits read low; 290,000 compounds, 0.67% hits; AID 2472; in the data active = activity change below about -30%
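Coupling enzymes only (glyceraldehyde-3-phosphate) + compound, at 57.5 uM final, 10 min RT; add substrate/coupling/AmpLite Red mix, 20 min RT; fluorescence ex 525/em 598 nm. Actives flag coupling-system interference.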
Starred values were filed as active, the others as inactive; ? = inconclusive; · = not tested or not shown; [ ] = remark or other dose. An excerpt weighted towards active compounds, which were near 5.9% of everything screened. Unless noted, calls follow the shape of the dose curve; as a rule, active = well fitted curve in the direction sought with a large enough effect; inconclusive = small, poorly fitted or top-dose-only effect, or another doubt; inactive = no such curve, though single readings can be large; an effect the other way counts as inactive or inconclusive. % is scaled to controls: 0 for no effect and ±100 for the full control effect.

SMILES	Gal4-VP16 FLuc	GALK inh	rTrxR1 inhibitor	RORgamma inh	TrxR1 substrate	FBPA coupling cs
Clc1ccccc1CN1CCN(c2ncccn2)CC1	-1%	-3%	8%	3%	-6%[57.1 µM]	-4
O=[N+]([O-])c1ccc(/C=N/n2cn[nH]c2=S)cc1	?	-1%	?	13µM*	-9%	3
Cc1cc([N+](=O)[O-])nn1CC(=O)N/N=C/c1ccccc1O	7.1µM*	-3%	14%	2.2µM*	3%	2
C=Cc1ccc(Cn2c(C(=O)O)c(CNCc3cc(OC)ccc3OC)c3ccc(C)cc32)cc1	·	·	14%	·	0%	·
Clc1ccc(CN2C3=NCCN3c3ccccc32)cc1Cl	-16%	3%	12%	18µM*	-7%	5
Cc1ccc(C)c(OCCCCn2ccnc2)c1	-13%	1%	-4%[57.1 µM]	?	5%[57.1 µM]	4
Cc1cccc(/C=N/NC(=O)CC(=O)NCCc2ccccc2)c1	·	·	12%	·	5%	·
O=S1(=O)CCC(NC(=S)Nc2ccccc2)C1 (stereo not drawn)	5%	-3%	2%[57.1 µM]	12%	5%	1
CS(=O)(=O)N1CCC(C(=O)Nc2ccc(Cl)cc2)CC1	6%	-1%	19%	14%	2%	-2
CCOC(=O)c1c(C)nsc1NCc1ccccc1	·	·	32%	·	6%	·
Cc1ccc(Nc2cc(-n3nc(C)cc3C)ncn2)cc1	26%	-1%	-1%	36%	-2%	2
S=c1[nH]nc(C2CCCCC2)n1/N=C/C=C/c1ccccc1	6.3µM*	0%	-22%	0.89µM*	-10%	0
CC(=O)N(Cc1ccc(F)cc1)Cc1nc2ccccc2c(=O)[nH]1	?	1%	29%[57.1 µM]	16µM*	-21%[57.1 µM]	-1
O=C(O)[C@@H]1[C@H]2C[C@H]3c4[nH]c5ccccc5c4CCN3C[C@@H]2CC[C@@H]1O	·	·	-28%	·	12%	·
O=[N+]([O-])c1cc(Cl)cc(/C=N/Nc2nc3ccccc3s2)c1O	2.2µM*	5%	25%[57.1 µM]	0.89µM*	-6%	0
CC1=NN(Cc2c(C)nn(Cc3ccccc3)c2C)C(C)(C)C1	9%	6%	13%[57.1 µM]	13µM*	-2%[57.1 µM]	0
CCOC(=O)C1CCN(c2cc3c(cc2NC(=O)c2ccccc2Br)n(C)c(=O)n3C)CC1	-7%	5%	-22%	4%	-17%	·
Cc1cccc(C)c1-n1c(C)cc(/C=N\NC(=O)CC(=O)NC2CCCCC2)c1C	-8%	-4%	6%	-1%[10 µM]	-5%	3
O=C(CS(=O)(=O)c1ccc(F)cc1)Nc1nccs1	·	·	5%[57.1 µM]	·	6%[57.1 µM]	·
COc1ccc(C(=O)Nc2nc3ccc(OC)cc3s2)cc1	4.5µM*	0%	26%	1.4µM*	20%	-4
S=C(Nc1ccc(Cl)cc1Cl)Nc1ccccc1Oc1ccccc1	?	3%	-21%	10µM*	-5%	-1
COc1cccc(-c2cc3c(=O)n(-c4ccccc4)c(=S)[nH]c3s2)c1	2.5µM*	0%	?	0.89µM*	-7%	0
O=C(O)c1ccc(-c2noc(-c3ccccc3F)n2)cc1	10µM*	·	18%	·	7%	15
COc1ccc(/C=C/C(=O)Nc2ccccc2)cc1OC	-4%	0%	12%[57.1 µM]	5%	-19%[57.1 µM]	-12
COc1ccc2c(c1)O/C(=C\c1ccco1)C2=O	-3%	·	-6%[57.1 µM]	29%	1%[57.1 µM]	-2
SMILES	Gal4-VP16 FLuc	GALK inh	rTrxR1 inhibitor	RORgamma inh	TrxR1 substrate	FBPA coupling cs
COc1ccccc1C(=O)N1CCN(Cc2c[nH]c3ccccc23)CC1	7%	6%	21%	19%	4%	0
CCOc1ccc(NC(=S)NC(=O)C2CCCC2)cc1	6.3µM*	-6%	?	1.1µM*	1%	·
CCSc1nc2ccccc2n1CC(N)=O	-15%	0%	13%	-34%	-1%	-1
CC1CC(C)(C)CC2(C1)NC(=O)N(CC(=O)NCC(c1ccco1)N1CCCCC1)C2=O (stereo not drawn)	1%	-1%	-2%	-28%	5%	0
C=CCn1c(-c2cccc(OCC)c2)n[nH]c1=S	18µM*	4%	-28%	5µM*	-5%	2
Cc1ccc(C(=O)CCNc2ccc(F)c(Cl)c2)o1	6%	12%	56µM*	22%	-3%	3
Cc1cccc(/C=N/n2c(-c3cc(-c4ccccc4)n[nH]3)n[nH]c2=S)c1	?	·	-14%	7.9µM*	2%	3
CC(C)(C)n1nc2c(c1NC(=O)c1cccc(Cl)c1)CS(=O)(=O)C2	15%	-2%	30%	16%	6%	1
COc1cc(/C=C2\SC(=S)N(NC(=O)c3ccc(O)c(OC)c3)C2=O)ccc1O	?	-1%	-2%	7.1µM*	-8%	3
Cc1cccc(CCNC(=O)c2cccc(N3CCCC3=O)c2)c1	-15%	2%	18%	10µM*	57%	·
C=CCOc1ccccc1/C=N/NC(=O)c1ccc(Cl)cc1Cl	4%	2%	-12%	?	-6%	-3
CCOc1ccc(NC(=O)NCCCN2CCCC2)cc1	13%	-2%	4%[57.1 µM]	0%	12%[57.1 µM]	0
C=CCNC(=S)N/N=C/c1ccc(-c2ccc(Br)cc2)o1	0.4µM*	1%	-11%	0.35µM*	3%	-3
CCc1cccc2c(=O)c(C(=O)N3CCOCC3)c[nH]c12	-6%	-2%	15%[57.1 µM]	-8%	1%[57.1 µM]	-2
CN1CCCN(C(=O)c2ccc(Br)cc2)CC1	4%	8%	14%	?	6%	4
COc1cc2[nH]c(=S)nc(NCCc3ccc(C)cc3)c2cc1OC	6.3µM*	3%	11%	0.89µM*	3%	1
COc1ccc(OC)c(NC(=O)CSc2ncnc3c2cnn3-c2ccccc2Cl)c1	1.4µM*	0%	10%	?	-3%	-1
Cc1ccc(-n2nnnc2SCn2nnc3ccccc3c2=O)c(C)c1	7.1µM*	0%	9%	?	-12%	-3
Cc1n[nH]c(=S)n1/N=C/c1ccccc1OCc1ccc(Cl)cc1	?	3%	0%	4.5µM*	-5%	-6
Cc1ccc(NC(=O)CCl)cc1S(=O)(=O)N1CCCCCC1	?	7%	?	11µM*	11%	4
Cc1nc(SCCC(=O)O)c2cc(-c3ccccc3)sc2n1	0.5µM*	-5%	5%	0.89µM*	5%	1

High-throughput results as filed in PubChem.
